From PubChem BioAssay (NCI)
Where “and” joins values, the source holds several entries; their conditions need not be identical. Equal entries are not always repeated. The panel holds about 79,000 compounds, 15% with a hit somewhere; the sample as a whole holds those more often. A number with no mark means an inactive call. Calls of active or inactive are those of the source. No stated cut-off is given here; in the data, active means growth inhibition above about 70%; inactive means the rest.

Tests used:
[1] = NCI Yeast Anticancer Drug Screen. Data for the rad50 strain (AID 155);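 further: 0% = growth of vehicle-only cultures of the same strain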; details: S. cerevisiae rad50 strain growth inhibition; at 50.0 µM; hits give high values
Summary of the method: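 Readout: growth inhibition relative to vehicle-treated cultures. Compound exposure was carried out in a genetically defined yeast strain deficient in DNA damage repair.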

[2] = NCI Yeast Anticancer Drug Screen. Data for the mec2-1 strain (AID 157); details: S. cerevisiae mec2-1 strain, at 50.0 µM, hits give high values
Summary of the method: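 Each compound was tested on mec2-1 yeast, a strain altered in DNA damage repair or cell cycle control. Growth inhibition is reported relative to vehicle.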

[3] = NCI Yeast Anticancer Drug Screen. Data for the sgs1 mgt1 strain (AID 161);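 further: 0% = growth of cultures given vehicle only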; details: S. cerevisiae sgs1 mgt1 strain, at 50.0 µM, hits give high values
Summary of the method: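 Mutant yeast exposed to compound; growth scored against vehicle-only wells.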

[4] = NCI Yeast Anticancer Drug Screen. Data for the cln2 rad14 strain (AID 165);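 further: 0% = growth equal to vehicle treated cultures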; details: S. cerevisiae cln2 rad14 strain, at 50.0 µM, hits give high values
Summary of the method: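 Test compounds were added to cln2 rad14 yeast cultures; inhibition of growth was then determined by comparison with vehicle treatment.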

[5] = NCI Yeast Anticancer Drug Screen. Data for the bub3 strain (AID 167); details: S. cerevisiae bub3 mutant strain, at 50.0 µM, hits give high values
Summary of the method: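 Readout: yeast growth inhibition, expressed relative to vehicle-only wells. The test organism is a mutant strain from a panel with lesions in DNA repair or checkpoint genes.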

[6] = NCI Yeast Anticancer Drug Screen. Data for the mlh1 rad18 strain (AID 175); details: S. cerevisiae mlh1 rad18 strain growth inhibition; at 50.0 µM; hits give high values
Summary of the method: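 Inhibition values reflect reduced growth of mutant yeast versus vehicle-treated controls following compound exposure; the mutations affect DNA damage repair.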

SMILES	growth inhibition [1]	growth inhibition [2]	growth inhibition [3]	growth inhibition [4]	growth inhibition [5]	growth inhibition [6]
COC(=O)Cc1ccccc1	-4.4%	15.1%	-31.8%	5.9%	-50.5%	-19.5%
COC(=O)C1=NNC2(c3ccccc3Sc3ccccc32)C1C(=O)OC (centres undefined)	-8.95%	-8.25%	-12.5%	25.5%	-18.9%	-11.8%
O=C([CH-]C(=O)C(F)(F)F)c1ccco1.O=C([CH-]C(=O)C(F)(F)F)c1ccco1.O=C([CH-]C(=O)C(F)(F)F)c1ccco1.[Ru+3]	8.2%	-11%	-19.6%	-11.6%	1.95%	11.7%
CCOC(=O)/C=C1\Nc2ccccc2C(c2ccccc2)=NC1OC(C)=O (centres undefined)	39.1%	-20.6%	22.6%	23.6%	-13.7%	-9%
CCC(=O)C(c1ccccc1)(c1ccccc1)C(C)CN1CCCCCCC1 (centres undefined)	30.3%	12.1%	10.8%	1.9%	10.8%	35.4%
CC12CC(=O)C3C(CCC4CC=CCC43C)C1CCC2=O (centres undefined)	22.1%	-12.5%	28.1%	5.8%	10%	24.5%
CC(Br)([N+](=O)[O-])[N+](=O)[O-]	14.6%	25.8%	13.9%	39.6%	5.4%	2.8%
C=CCc1cc(-c2cc(CC=C)c(O)c(CN(CCCl)CCCl)c2)cc(CN(CCCl)CCCl)c1O	41.5%	49.8%	47.1%	43.1%	60%	44.1%
COc1ccc2[nH]cc(CN(C)C)c2c1	21.4%	-7.6%	-10.2%	5.3%	-6.35%	18.6%
N#Cc1ccc(NN=O)cc1	15.9%	-3.15%	10.4%	-0.2%	25%	28.1%
N#CC(C#N)=Cc1ccco1	-7.95%	6.15%	24.7%	-42.4%	-3.85%	5.5%
O=C1[C@@H]2[C@H](C(=O)N1c1ccccc1)[C@H]1CC[C@H]2N1C(=O)c1ccccc1	18.9%	17.4%	2.2%	2.75%	13.2%	6.5%
O=[N+]([O-])O.[NH-]C1CCCCC1[NH-].[NH-]C1CCCCC1[NH-].[OH-].[OH-].[Pt+4].[Pt+4] (centres undefined)	49.8%	-4.8%	-29.3%	-5.45%	-41%	30.2%
CC(C)CNP(=S)(NCC(C)C)c1ccccc1	4.5%	12.9%	6.7%	5.55%	18.9%	21.3%
CC(=O)NNC(=O)C(Cl)Cl	5.45%	-3.75%	8.45%	8%	4.15%	25.4%
N#CC(c1ccccc1)N1CCCN(C(C#N)c2ccccc2)C1c1ccc(N(CCCl)CCCl)cc1 (centres undefined)	11.1%	-1.5%	2.25%	-17.3%	-0.9%	9.65%
O.O.O=C(O)CC(=O)O.[NH-]C1CCCCC1[NH-].[Pt+2] (centres undefined)	-25.4%	-5.3%	-20.4%	-18.9%	2.75%	-28.6%
Cc1cc(O)ccc1[N+](=O)[O-]	1.15%	-1.2%	11.8%	9.6%	2.9%	2.95%
COC(=O)C(C)NP(=O)(N1CC1)N1CC1 (centres undefined)	1.5%	-2.25%	-5.05%	-10.2%	-7.85%	-14.3%
Cc1nnc2n1-c1ccccc1C(=S)N1CSCC21 (centres undefined)	-22%	-0.25%	-24.7%	8.15%	-6.7%	-0.45%

SMILES	growth inhibition [1]	growth inhibition [2]	growth inhibition [3]	growth inhibition [4]	growth inhibition [5]	growth inhibition [6]
CCC1CC[N-]CC1.CCC1CC[N-]CC1.[Cl][Pt+2][Cl]	-0.95%	14.8%	73% (active)	-42.5%	18.1%	48.8%
CN(C)CCNC(=O)c1cc(COC(=O)N(CCCl)CCCl)ccc1[N+](=O)[O-]	38.2%	36.9%	56.1%	28.1%	35.8%	56.8%
CC(C)[C@](O)(C(=O)OCC1=CC[N+]2([O-])CC[C@@H](O)[C@@H]12)[C@H](C)O (some centres undefined)	-10.2%	-46.3%	4.35%	-0.85%	-26.2%	-10.2%
COc1ccc2c(c1)CC(CN1CCC3(CC1)C(=O)NCN3c1ccccc1)O2 (centres undefined)	76.7% (active)	57%	86.4% (active)	79% (active)	55.5%	78.5% (active)
CN(C)c1ccc(-c2ccc(N(C)C)cc2)cc1	-10.6%	7.3%	5.45%	17.6%	3.2%	-2.6%
CCC1(CC)C(=O)C=CNC1=O	17.6%	-20.6%	11.7%	1.1%	-8.15%	8.15%
O=C(O)COc1ccccc1	10.9% and -7.6%	9.2% and 1.65%	5.8% and -36.2%	-16.6% and 6.7%	-10.2% and -17.4%	-13.2% and -0.15%
CC(C)OC(N)=O	-2.35%	-24.9%	29.2%	13.6%	-21%	-6.85%
CC(C)(C)NC(=O)C(Cl)Cl	-0.65%	-5.7%	-5.85%	-9.6%	5.15%	3.35%
CC(=O)O/C=C(/C=C/OC(C)=O)C(C/C=C(\C)C#CC=C(C)C)OC(C)=O (centres undefined)	4.95%	-13.7%	0.8%	-2.2%	5.5%	-0.1%
O=C(O)CCCC1CCCCC1.[Ni]	-6.95%	14.8%	-2.1%	16%	-10.8%	-18.6%
O=S(=O)(O)c1ccc(CBr)cc1	-27.6%	-27.6%	0.6%	-36.4%	-3.5%	-6.85%
O=[N+]([O-])c1ccc(NC(c2ccccc2)P(=O)(Oc2ccccc2)Oc2ccccc2)cc1 (centres undefined)	-1.75%	-6.4%	-43.1%	-6%	-2.05%	3.65%
Cc1ccc2ccccc2c1	3.9%	-14.5%	-6.05%	-3.05%	2.4%	-7.35%
CC1(C)OC(C=O)C2CC(=O)c3c(O)cccc3C2(C)O1 (centres undefined)	33.4%	-1.45%	12.9%	-4.15%	11.9%	0.35%
Cc1c(O)c(O)c(C)c(CCN)c1O	15.4%	19.8%	22.1%	-26.8%	25.1%	27.9%
O=C1NC(=O)C2(CCc3ccc(N(CCCl)CCCl)cc32)N1 (centres undefined)	14.1%	-19.5%	-4.75%	11.9%	-16.6%	11.1%
O.O=S(=O)(O)O.[Co+3].[NH2-].[NH2-].[NH2-].[NH2-].[OH-]	31.2%	10.7%	8.6%	29.2%	12.4%	21.5%
Cc1nc([N+](=O)[O-])c([N+](=O)[O-])n1CC(O)CCl (centres undefined)	3.85%	-12.4%	4.2%	14.9%	-28.1%	20.4%
